From PubChem BioAssay
Only some compounds are listed: those with a hit (about 1.3% of all), similar ones and a draw of the others.
Vif-A3F inh – qHTS for Inhibitors of Vif-A3F Interactions: qHTS; actives 0.2% (n = 390,000); Potency, µM (top dose mostly 46.1 µM); HeLa A3F-eYFP + Vif (tagged APOBEC3F with the HIV-1 protein that degrades it), YFP fluorescence increase; AID 602313, 2012; also: nearly all actives have a fitted effect of over 65% in size
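Fluorescence increase (Ex 488/Em 500-530) after overnight compound treatment at 37 deg C flags inhibition of Vif-driven A3F-eYFP loss in stable HeLa A3F-eYFP/Vif cells seeded overnight beforehand.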
TRPML1 inh – qHTS for Inhibitors of the Human Mucolipin Transient Receptor Potential 1 (TRPML1). AID 624415, 2012. actives 0.02% (n = 390,000). TRPML1-inducible cells, Ca2+ dye fluorescence, FDSS; hits give low values; inhibition of EC80 agonist-evoked calcium signal. activity change, negative = inhibition, % (concentration not given with the values); in the data active = activity change below about -50%; inconclusive = between about -30% and that limit;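 also: stimulus is agonist 54-4 at its EC80 concentration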
Target sequence (Q9GZU1 whole entry, looked up): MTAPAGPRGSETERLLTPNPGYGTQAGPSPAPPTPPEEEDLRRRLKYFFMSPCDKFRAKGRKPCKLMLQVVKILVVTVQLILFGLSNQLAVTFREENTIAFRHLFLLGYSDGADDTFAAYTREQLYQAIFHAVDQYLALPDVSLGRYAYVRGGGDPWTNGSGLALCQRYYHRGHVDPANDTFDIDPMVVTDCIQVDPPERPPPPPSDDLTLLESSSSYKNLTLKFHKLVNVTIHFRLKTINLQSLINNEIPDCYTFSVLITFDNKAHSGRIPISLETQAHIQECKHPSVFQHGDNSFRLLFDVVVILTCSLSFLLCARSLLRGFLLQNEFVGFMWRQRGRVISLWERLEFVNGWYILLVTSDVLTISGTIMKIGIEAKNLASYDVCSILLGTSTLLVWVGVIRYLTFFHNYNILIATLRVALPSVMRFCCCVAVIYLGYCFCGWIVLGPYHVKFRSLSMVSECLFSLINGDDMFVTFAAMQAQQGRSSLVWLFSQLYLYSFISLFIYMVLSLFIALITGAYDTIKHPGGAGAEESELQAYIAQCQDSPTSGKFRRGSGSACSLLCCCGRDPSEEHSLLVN
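TRPML1-DL cells, Tet-induced overnight (~16 h, 37 °C) at 1,500 cells/well, were loaded with Ca8 no-wash dye plus quencher for 45-90 min at room temperature. Compounds were pinned during FDSS kinetic reading; agonist 54-4 at EC80 (4 uM final) then added.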
GRP78 ERSR act – qHTS for Inducers of the Endoplasmic Reticulum Stress Response (ERSR) in Human Glioma: qHTS. actives 0.02% (n = 420,000). U87-MG GRP78 promoter luciferase reporter, 16 h. Potency, µM, hits mostly activators. AID 602332, 2012; also: series mostly up to about 76 µM; nearly all actives have a fitted effect of over 35% in size
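ERSR induction read as luciferase luminescence (Bright-Glo, 10 min at room temperature) in stably transfected human U87-MG glioma cells exposed to compounds for 16 h, using GRP78 as sensor.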
Vif-A3G inh – qHTS for Inhibitors of Vif-A3G Interactions: qHTS; Potency, µM (titrated, usually from 46.1 µM), hits mostly inhibitors; HeLa A3G-eYFP + Vif (tagged APOBEC3G with the HIV-1 protein that degrades it), YFP fluorescence, overnight; DNA dC->dU-editing enzyme APOBEC-3G (Homo sapiens), Q9HC16; actives 0.076% (n = 410,000); also: nearly all actives have a fitted effect of over 60% in size
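HeLa cells stably expressing Vif and C-terminally eYFP-tagged A3G, seeded overnight at 37 deg C, then exposed to compound by pintool overnight at 37 deg C. Rise in yellow fluorescence (Ex 488/Em 500-530, Acumen) marks blocked Vif-driven A3G degradation.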
ALOX12 inh – Primary qHTS assay for inhibitors of human arachidonate 12S-lipoxygenase (ALOX12): Round 2. purified 12hLO, xylenol orange hydroperoxide absorbance. AID 1671190, 2021. Potency, µM (series often up to 108 µM), actives largely listed as inhibitors. actives 1.1% (n = 580,000)
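Purified human 12hLO (150 nM final) in 25 mM Hepes, 0.01% Triton X-100, pH 7.0 was preincubated 15 min at room temperature with compound. Then 40 uM arachidonic acid was added, 30 min. Hydroperoxide was read by Fe-XO absorbance ratio 573/405 nm.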
TRPML1 agonist – qHTS for Agonists of the Human Mucolipin Transient Receptor Potential 1 (TRPML1) | AID 624414, 2012 | activation, % (concentration not given with the values) | actives 0.12% (n = 410,000) | Mucolipin-1 (Homo sapiens), Q9GZU1 | TRPML1-expressing cells, Ca2+ dye fluorescence, FDSS; in the data active = activation above about 50%; inconclusive = mostly about 30% to 49%
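TRPML1-DL cells, Tet-induced overnight (~16 h, 37 degrees C), loaded 45-90 min at room temperature with Ca8 no-wash calcium dye plus quencher. FDSS fluorescence: 10 s baseline, compound pin-transfer, 110 s agonist read, then EC80 54-4 (4uM final) and 110 s antagonist read.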
A number is an active result; - = inactive; ? = inconclusive; . = no result shown. Unless noted, calls follow the shape of the dose curve; as a rule, active = well fitted curve in the direction sought with a large enough effect; inconclusive = small, poorly fitted or top-dose-only effect, or another doubt; inactive = no such curve, though single readings can be large; an effect the other way counts as inactive or inconclusive.

SMILES	Vif-A3F inh	TRPML1 inh	GRP78 ERSR act	Vif-A3G inh	ALOX12 inh	TRPML1 agonist
CC1(CBr)C2CCC1(C)C1(OCCO1)C21OCCO1 (stereo not drawn)	.	.	.	.	-	.
CCCOC(=O)c1ccc(NC(=O)CSc2nc(=O)[nH]nc2C)cc1	.	.	.	.	-	.
CCCc1nc2ccc(C(=O)OC)cn2c1Cc1ccccc1	.	.	-	-	?	-
COc1cc(/C=C(\C#N)c2nc3ccc(C)cc3[nH]2)ccc1OC(C)C	25µM	-	-	-	-	-
CC(=O)C1=C(C)N(Cc2ccc(F)cc2)C(=S)NC1c1ccc(Br)cc1 (stereo not drawn)	.	.	.	.	35µM	.
Cc1cc(C(=O)COC(=O)c2nn(C)c(=O)c3ccccc23)c(C)n1CC1CCCO1 (stereo not drawn)	.	.	.	.	-	.
CCN1CCC(NC(=O)CCc2ncc(-c3ccc(F)cc3)o2)CC1	.	.	.	.	-	.
CC1(C)CC(=O)C2=C(C1)NC(SCC(=O)Nc1ccccc1)=C(C#N)C21CCCCC1	-	-	-	-	-	-
CCN1/C(=C/C=C/c2oc3ccc(-c4ccccc4)cc3[n+]2CC)Oc2ccc(-c3ccccc3)cc21	-	-	-	-	?	80.1
c1ccc2oc(CSc3ccc4c(c3)OCCCO4)nc2c1	.	.	.	.	-	.
COc1ccc(-c2nnc(CN3CCCC3c3cccn3C)o2)cc1 (stereo not drawn)	.	.	.	.	-	.
CN(CC(=O)N(C1CCCCC1)C1CCS(=O)(=O)C1)c1ccc2ccccc2c1 (stereo not drawn)	.	.	.	.	-	.
CCOC(=O)c1c(NC(C)=O)sc2c(OCc3ccc(F)cc3)c(Br)ccc12	.	.	.	.	-	.
O=c1cc(-c2ccccc2)c2ccc(OCc3ccc(-c4ccccc4)cc3)cc2o1	.	.	.	.	-	.
S=C(NCC1CCCCC1)Nc1ccc(Oc2ccccc2)cc1	-	-	-	-	39.8µM	-
COc1cccc(N2CCN(Cc3nc4scc(-c5ccccc5)c4c(=O)[nH]3)CC2)c1	-	-	-	8.9µM	-	-
CNc1nc(-c2ccc(NC(C)=O)cc2F)cs1	.	.	.	.	32µM	.
CCOc1cc(/C=C/C(=O)c2ccccc2Cl)cc(Cl)c1O	.	.	.	.	35.5µM	.
Cc1ccnc(NC(=O)c2cc(C)nc3ccccc23)c1	.	.	.	.	-	.
COc1ccc(Cl)cc1Nc1nc(N)c(C(=O)c2cc(C)ccc2C)s1	.	.	.	.	-	.
Cc1ccnc(NC(=O)c2cc(-c3ccc(C)o3)nc3ccccc23)c1	.	.	.	.	10µM	.
O=C(Nc1ccc(C(O)(C(F)(F)F)C(F)(F)F)cc1)c1ccc(F)cc1	.	.	.	.	-	.
N#C/C(=C\Nc1ccc2cn[nH]c2c1)c1nc(-c2ccccc2)cs1	-	-	-	-	-	-
O=C1COc2ccc(OCc3ccccc3)nc2CN1CCOc1ccccc1	.	.	.	.	11.2µM	.
CCCCn1nnc(NCc2ccc(Cl)cc2)n1	.	.	.	.	-	.
SMILES	Vif-A3F inh	TRPML1 inh	GRP78 ERSR act	Vif-A3G inh	ALOX12 inh	TRPML1 agonist
O=C(CN1CCC(Cc2ccccc2)CC1)N1CCc2ccccc2C1	-	-	-	-	1µM	-
COC(=O)c1ccc2nc(-c3ccccc3)c(Cc3ccccc3)n2c1	.	.	.	.	-	.
COC(=O)c1ccc2nc(-c3cccc(Cl)c3)c(Cc3cccc(Cl)c3)n2c1	.	.	.	.	?	-
CCCCCCCCc1ccc(C(=O)CCN(C)C)cc1	.	.	.	.	12.6µM	.
O=C(NS(=O)(=O)c1ccccc1[N+](=O)[O-])c1ccccc1	-	-	-	-	11.2µM	-
CC(/C=N/n1c(-c2ccncc2)n[nH]c1=S)=C\c1ccco1	-	-	-	-	7.08µM	-
O=C1ON=C(c2ccccc2)/C1=C/c1ccccc1	?	-	-	-	6.31µM	-
C/C(=C\C(=O)c1ccc(F)cc1)NCc1ccc2c(c1)OCO2	-	-	-	-	40µM	-
Cc1ccc(O)c(NC(=O)c2cc(-c3ccccc3O)no2)c1	11.2µM	-	-	?	-	-
COc1ccc(-c2cnc3c(NC=O)cc(-c4ccccc4)cn23)cc1OC	.	.	-	1.8µM	-	-
Cc1csc(NC(=O)c2ccc3ccccc3n2)n1	-	-	-	-	14µM	-
COc1cc(C(=O)Nc2ccccc2)cc2c1OCCO2	.	.	.	.	-	.
COc1cc(/C=C2/SC(=Nc3ccc(O)cc3)NC2=O)ccc1O	25.1µM	.	-	?	?	.
N#C/C(=C\c1ccc(-c2cccc(Br)c2)o1)c1nc2ccccc2[nH]1	.	.	.	.	-	.
COc1ccc(CC(=O)N2CCC(c3n[nH]c(=O)n3Cc3ccc(OC)cc3)CC2)cc1	.	.	.	.	-	.
O=C(CSc1nnc2ccccn12)c1ccc(Cl)cc1Cl	.	.	.	.	-	.
CC(C)(C)c1ccc(NC(=O)CCC(=O)O)cc1	.	.	.	.	-	.
COc1ccc(Br)cc1C[N+]1(C)CCCCC1	.	.	.	.	15.8µM	.
O=C(NC(=S)Nc1cccc(Cl)c1N1CCCCC1)c1ccc2c(c1)OCCO2	?	-	-	-	16µM	-
O=C(Nc1nnc(C2=COCCO2)o1)c1ccc(F)cc1	-	-	-	-	-	-
CSc1nc(Nc2ccccc2F)c(C#N)c(-c2ccccc2)n1	.	.	.	.	-	.
Brc1ccccc1-c1nc(-c2ccccn2)no1	.	.	.	.	14µM	.
CCC(CC)NC(=O)C1CCc2nc(N3CCN(C(=O)C(C)C)CC3)sc2C1 (stereo not drawn)	.	.	.	.	35.5µM	.
CCCCCCn1c(=O)[nH]c2nc3cc(N)c(C)cc3nc2c1=O	?	-	-	-	?	69.8
Cc1ccc(C(=O)Nc2nnc(-c3ccco3)o2)cc1C	-	-	-	-	-	-
COC(=O)C1CCN(Cc2cc(=O)oc3ccc(Cl)cc23)CC1	.	.	.	.	15.8µM	.
CCN1C(=O)/C(=C2/Sc3ccc(OC)cc3N2C)SC1=Nc1ccc(OC)cc1	-	-	-	-	-	-
COC(=O)c1ccccc1-c1c2ccc(=N)cc-2oc2cc(N)ccc12	-	-	-	-	-	99.1
O=C(O)c1ccc(/C=N/n2cc(-c3ccccc3)[nH]c2=S)cc1	-	-	-	-	44.7µM	-
O=C(NC12CC3CC(CC(C3)C1)C2)C1CCCc2ccccc21 (stereo not drawn)	.	.	.	.	-	.
